Screening results: PubChem, several laboratories
Compounds with a hit are over-represented: about 5% of the library has one in this group of screens.
PREPL inhibitor – human PREPL enzyme inhibition. inhibition, % at 5.96 µM. recombinant PREPL, fluorescence polarization activity-based probe. 0.68% of 320,000 active; in the data active = inhibition above about 43%
Target sequence (Q4J6C6 whole entry, looked up): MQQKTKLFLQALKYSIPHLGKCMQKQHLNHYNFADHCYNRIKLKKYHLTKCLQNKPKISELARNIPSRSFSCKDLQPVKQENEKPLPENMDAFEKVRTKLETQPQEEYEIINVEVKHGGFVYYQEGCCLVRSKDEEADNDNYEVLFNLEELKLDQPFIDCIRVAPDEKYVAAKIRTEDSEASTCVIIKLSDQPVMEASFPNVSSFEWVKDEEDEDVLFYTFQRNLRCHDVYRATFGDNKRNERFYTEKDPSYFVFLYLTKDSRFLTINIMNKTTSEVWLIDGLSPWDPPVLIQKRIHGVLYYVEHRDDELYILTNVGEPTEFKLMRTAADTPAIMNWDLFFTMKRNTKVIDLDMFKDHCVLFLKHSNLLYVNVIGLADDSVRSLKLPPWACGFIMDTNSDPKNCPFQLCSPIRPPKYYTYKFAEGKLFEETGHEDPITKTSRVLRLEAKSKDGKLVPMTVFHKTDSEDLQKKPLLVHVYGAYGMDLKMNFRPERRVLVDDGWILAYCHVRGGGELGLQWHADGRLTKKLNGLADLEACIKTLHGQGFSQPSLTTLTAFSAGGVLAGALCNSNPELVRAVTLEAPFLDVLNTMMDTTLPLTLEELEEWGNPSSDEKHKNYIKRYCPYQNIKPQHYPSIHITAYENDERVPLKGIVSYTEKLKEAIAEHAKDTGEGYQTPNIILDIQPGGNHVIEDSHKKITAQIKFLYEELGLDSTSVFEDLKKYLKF
CHT inh – inhibits the human high affinity choline transporter; Q9GZV3; CHT-expressing cells, membrane potential dye, choline response; hits give low values; B-score at 10 µM; 0.86% of 310,000 active;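 active = B-score over 3 SD under the library average, and starting fluorescence ratio not unusually high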;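 also: choline stimulus applied at its EC90 after an EC20 pre-addition; B-score computed on integrated fluorescence ratio after choline addition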
ALR H2O2 inh – inhibitors of human sulfhydryl oxidase ALR; P55789; 3.8% of 290,000 active; purified ALR, DTT oxidation, H2O2 HRP-luminol luminescence; inhibition, % (no concentration beside the values); AID 485317;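 active = mean replicate inhibition above about 79%, with every replicate also reaching it, limit read from the data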
AI-2 QS modul – modulators of Vibrio harveyi AI-2 quorum sensing system. Vibrio harveyi JMH597 AI-2 luminescence/OD600 ratio, 9 h; hits give low values; strain lacks LuxN and CqsS sensors; 0 = neutral-control median. activity change, % at 7.5 µM. 0.4% of 300,000 active; in the data active = activity change below about -75%, passing the limit was not always enough;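 also: luminescence divided by OD600 gain over 9 h not by final OD600 alone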
CHT allo act – allosteric activators of human choline transporter CHT; Q9GZV3; CHT-expressing cells, membrane potential dye, choline EC20; hits give high values; LV-AA mutant CHT in HEK293 cells; B-score at 10 µM; 0.49% of 310,000 active; AID 488977;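 active = initial fluorescence not abnormally high and integrated response B-score, plate-corrected, over 3 SD above library mean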
Numbers stand for hits; - = inactive; ? = inconclusive; . = no result shown.

SMILES	PREPL inhibitor	CHT inh	ALR H2O2 inh	AI-2 QS modul	CHT allo act
CC(C)N1CCN(Cc2cccn2-c2ccccn2)CC1CCO (centres undefined)	-	-	-	-	-
Cc1cc(C)nc(SCc2cccc(C(=O)O)c2)n1	-	-	-	-	-
COc1cc(C(=O)NC(C)Cc2ccccn2)ccc1OC1CCN(C(C)=O)CC1 (centres undefined)	.	.	.	-	.
Cc1cccnc1CN1CCN(Cc2nc(Cc3cccc(F)c3)no2)CC1	-	-	.	-	-
CCn1c(SCC(=O)N/N=C/c2ccc(O)c(OC)c2)nc2ccccc21	-	-	99	-	-
CCCNC(=S)Nc1ccc(Nc2ccccc2)cc1	-	-	99	-	-
Cc1ccc2c(C)c(C(=O)NCCN3CCOC3=O)oc2c1C	-	-	-	-	-
C=CCNC(=S)Nc1sc2c(c1C(N)=O)CCCC2	-	-	98	-	-
O=C(CSc1nc(O)cc(=O)n1-c1ccccc1)NC1CCCCC1	-	-	-	-	-
Nc1cccc(Nc2ccccc2)c1	-	-	99.2	-	-
CCCCN(C)CCNC(=O)c1ccc(Cn2c(=S)[nH]c3ccc(Br)cc3c2=O)cc1	-	-	-	-	-
COc1ccc(OC)c(NC(=O)c2cc3c(=O)n4ccccc4nc3n2C)c1	-	-	.	-	-
COc1ccc2oc(C(=O)OCC(=O)NCc3ccco3)c(C)c2c1	-	-	-	-	-
CCc1ccc(NC(=O)CN2C(=O)CC(C)S(=O)(=O)c3ccccc32)cc1 (centres undefined)	-	-	-	-	-
Cc1ccc(S(=O)(=O)N2CCCCC2)cc1C(=O)N(C)CCOc1ccccc1	-	-	-	-	-
COc1ccc2cc(C3C(C#N)=C(N)OC(C)=C3C(C)=O)c(Cl)nc2c1 (centres undefined)	-	-	96.0	-	-
CCN(CC)C(=O)CSc1nc(N)c(C(=O)Nc2ccc(OC)cc2)s1	-	-	.	-	-
Cc1nc2cccc(C(=O)Oc3ccc([N+](=O)[O-])cc3)c2o1	-	-	97.1	-	-
NC(=O)c1oc2ccccc2c1NC(=O)C1CCCCC1	-	-	96	-	-
COc1ccc2nc(C)cc(NCCN3CCOCC3)c2c1	-	-	-	-	-
CCOc1ncccc1C(=O)Nc1nnc(C(CC)CC)s1	-	-	-	-	-
Oc1ccc(C2=NNC(=NCc3ccc4c(c3)OCO4)SC2)c(O)c1	-	-	95.4	-	-
Cc1ccc(-c2csc3ncnc(N4CCN(Cc5ccccc5)CC4)c23)cc1	-	-	-	-	-
CC1(C)OC(c2ccccc2)=C/C(=C/C=N/NC(=O)c2ccncc2)O1	-	-	98.1	-	-
CC1=NN(C(N)=S)C(=O)C1N=Nc1ccc(C)cc1C (centres undefined)	-	-	94	-	-
SMILES	PREPL inhibitor	CHT inh	ALR H2O2 inh	AI-2 QS modul	CHT allo act
C=CCOc1ccc(C(=O)n2cc(C(=O)OC)c3ccccc32)cc1	-	-	-	-	-
C[C@H](CO)N1C[C@H](C)[C@@H](CN(C)CC2CCCCC2)Oc2ccc(NC(=O)Cn3cnnn3)cc2C1=O	-	.	-	.	.
CCOc1ccc(CSC(=N)N)cc1Cl	-	-	99.5	-	-
CC(Cl)C(=O)NNc1cccc(Cl)n1 (centres undefined)	-	-	96.6	-	-
CCC[n+]1cn(/C(C(=S)Nc2cccc(Cl)c2C)=C(/[O-])c2ccc(OC)c(OC)c2)c2ccccc21	-	-	-	-	-
Cc1cc(C)cc(NC(=O)CSc2nc3[nH]c(=O)cc(O)c3s2)c1	-	-	98.4	-	-
NCCc1ccc(O)c(O)c1	-	-	98.7	-	-
CC(OC(=O)c1ccc(S(=O)(=O)NCc2ccco2)cc1)C(=O)Nc1ccccc1 (centres undefined)	-	.	-	.	.
CCOc1ccc(NC(=S)N(CCN2CCOCC2)Cc2ccc3c(c2)CCCN3CC)cc1	-	-	.	-	-
CC(=O)c1ccccc1NC(=O)COC(=O)/C(=C/c1ccccc1)n1nnnc1C	-	-	-	-	-
NS(=O)(=O)c1ccc(N2CCCCCC2)c([N+](=O)[O-])c1	-	-	-	-	-
CC(Oc1ccc(Br)cc1)C(=O)NNC(=O)CCN1CCN(c2ccccc2)CC1 (centres undefined)	-	-	95.2	-92.2	-
Cc1cc2c(=O)n(C)c(SCC(=O)Nc3cccc(F)c3)nc2s1	-	-	-	-	-
CC(NC(=O)c1ccc(N2CCCC2)c([N+](=O)[O-])c1)c1ccc(S(N)(=O)=O)cc1 (centres undefined)	-	-	98	-	-
CCCCNC(=O)CSc1nc(O)cc(=O)n1C1CCCC1	-	-	.	-	-
CC(C)(C)c1cccc(/C=N/O)c1O	-	-	.	-	-
Nc1nc(SCC(=O)c2cc3ccccc3o2)n[nH]1	-	-	97.9	-	-
CC(=O)Nc1cccc(NC(=O)CSc2nc(=O)n(CCN3CCOCC3)c3c2CCC3)c1	-	-	97.3	-	-
O=C(CSc1nc2[nH]c(=O)cc(O)c2s1)Nc1cc(Cl)cc(Cl)c1	-	-	98.9	-	-
CN1C(=O)NC(c2ccccc2)(C(F)(F)F)S/C1=C(/C#N)c1nnc(N2CCOCC2)n1-c1ccccc1 (centres undefined)	-	-	-	-	-
O=C(O)c1cc(N/N=C/c2ccc(OCc3ccccc3)cc2)ccc1Cl	-	-	97	-	-
CNC(=S)Nc1ccc(Nc2ccccc2)cc1	-	-	99	?	-
CCCn1c(N)c(C(=O)COC(=O)/C=C/c2ccc(OC(F)F)c(OC)c2)c(=O)[nH]c1=O	-	.	-	.	.
CCC(c1nnnn1C1CCCC1)N1CCN(c2ccccc2F)CC1 (centres undefined)	-	-	-	-	-
CCc1ccc2c(c1)[C@H]1OCC[C@H]1[C@@H](c1cccs1)N2	-	-	97	-	-
SMILES	PREPL inhibitor	CHT inh	ALR H2O2 inh	AI-2 QS modul	CHT allo act
COc1ccc(-c2c(-c3ccc(O)cc3O)n[nH]c2C(F)(F)F)cc1	-	-	.	-	-
COc1ccc(OC)c(NC(=O)CN(Cc2ccccc2)S(C)(=O)=O)c1	-	-	-	-	-
Cc1ccsc1C(=O)NNC(=O)CCN1CCN(c2ccccc2)CC1	-	-	93.6	-	-
O=C1CCCC2=C1C(c1ccc(O)c(O)c1)Nc1ccc3ccccc3c12 (centres undefined)	-	-	98	-	-
Cc1nn(C)c(C(=O)N/N=C/c2ccccc2)c1[N+](=O)[O-]	-	-	-	-	-
Cc1c(C(=O)OCC(=O)Nc2c(C)n(C)n(-c3ccccc3)c2=O)oc2ccccc12	-	-	99.3	-	-
c1ccc2c(Nc3nc(N4CCOCC4)c4ccccc4n3)cccc2c1	53	-	-	-	-
CCN(CC)CCN(C(=O)C1=COCCO1)c1nc2cc(C)cc(C)c2s1	-	-6.02	-	-	-
COc1ccc(N2C(=NC(=O)C3CC3)SC3CS(=O)(=O)CC32)cc1Cl (centres undefined)	-	-	-	-	-
CCN1C(=O)/C(=C\c2ccc(F)cc2)N=C1SCC(=O)NCc1ccco1	-	-	95	-	-
COC(=O)c1ccc(CSc2nc3ccc(Cl)cc3[nH]2)o1	-	-	97	-	-
Cc1ccc(NC(=O)COC(=O)Cc2ccsc2)cc1S(=O)(=O)N1CCOCC1	-	-	-	-	-
